PubChem BioAssay (NCI)
This is part of a sample that, as a whole, favours compounds with a hit. Of some 79,000 tested, about 15% had one in any assay. A number with no mark means an inactive call. Activity calls are given as the source filed them. No stated cut-off is given here; in the data, active means growth inhibition above about 70%; inactive means the rest.

Columns and labels:
[1] = NCI Yeast Anticancer Drug Screen. Data for the rad50 strain (AID 155);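 further: 0% = growth of vehicle-only cultures of the same strain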; conditions: S. cerevisiae rad50 strain growth inhibition, stronger effect = higher value
Outline: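 A DNA repair-deficient yeast mutant serves as the test organism; compound-induced growth inhibition is calculated against vehicle-treated cells.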

[2] = NCI Yeast Anticancer Drug Screen. Data for the mec2-1 strain (AID 157); conditions: S. cerevisiae mec2-1 strain, stronger effect = higher value
Outline: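 Growth inhibition is read against vehicle-treated controls after compound exposure of the mec2-1 yeast strain, which is defective in DNA damage repair or cell cycle control.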

[3] = NCI Yeast Anticancer Drug Screen. Data for the sgs1 mgt1 strain (AID 161);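 further: 0% = growth of cultures given vehicle only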; conditions: S. cerevisiae sgs1 mgt1 strain, stronger effect = higher value
Outline: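 Yeast cells carrying a defined DNA-repair defect were exposed to test compounds. Growth inhibition was measured relative to vehicle-treated controls.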

[4] = NCI Yeast Anticancer Drug Screen. Data for the cln2 rad14 strain (AID 165);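 further: 0% = growth equal to vehicle treated cultures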; conditions: S. cerevisiae cln2 rad14 strain, stronger effect = higher value
Outline: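 Growth inhibition, relative to vehicle-treated controls, is the read-out. The test organism is a yeast strain with defined genetic alterations, cln2 rad14.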

[5] = NCI Yeast Anticancer Drug Screen. Data for the bub3 strain (AID 167); conditions: S. cerevisiae bub3 mutant strain, stronger effect = higher value
Outline: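 Inhibition values come from growth of compound-treated mutant yeast normalised to vehicle-treated controls.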

[6] = NCI Yeast Anticancer Drug Screen. Data for the mlh1 rad18 strain (AID 175); conditions: S. cerevisiae mlh1 rad18 strain growth inhibition, stronger effect = higher value
Outline: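 Cells of a genetically altered yeast strain, deficient in DNA damage repair, were treated with compound. Their growth was then compared with that of vehicle-treated cultures to give inhibition.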

[7] = at 5.0 µM (retest, dose inferred, filed as 0.5)
[8] = at 50.0 µM (retest, dose inferred, filed as 5.0)

Compound	growth inhibition [1, 7]	growth inhibition [1, 8]	growth inhibition ([1]; at 50.0 µM)	growth inhibition [2, 7]	growth inhibition [2, 8]	growth inhibition ([2]; at 50.0 µM)	growth inhibition [3, 7]	growth inhibition [3, 8]	growth inhibition ([3]; at 50.0 µM)	growth inhibition [4, 7]	growth inhibition [4, 8]	growth inhibition ([4]; at 50.0 µM)	growth inhibition [5, 7]	growth inhibition [5, 8]	growth inhibition ([5]; at 50.0 µM)	growth inhibition [6, 7]	growth inhibition [6, 8]	growth inhibition ([6]; at 50.0 µM)
Cn1c(C(C)(C)OC(=O)Oc2ccccc2)cnc1[N+](=O)[O-]	0%	51%	37.1%	-1%	24%	16.8%	3%	68%	65.5%	4%	31%	30.4%	0%	4%	1.35%	9%	54%	38.8%
CC(C(=O)O)c1c(-c2ccccc2)ccc2ccccc12 (stereo not given)	37%	3%	38.9%	22%	4%	51.1%	2%	32%	51.5%	-8%	12%	52.1%	6%	14%	38.9%	5%	24%	63.6%
CCN(CC)Cc1c(-c2ccccc2)oc(-c2ccccc2)c1CN(CC)CC	-15%	33%	64.7%	1%	2%	-0.45%	-15%	33%	-5.75%	-2%	-1%	-9.8%	1%	8%	36.4%	2%	32%	67.4%
Cc1ccc(-c2c(C#N)c(-c3ccccc3)n(NS(=O)(=O)c3ccc(C)cc3)c(=O)c2C#N)cc1	26%	73% (active)	73.5% (active)	28%	67%	79.1% (active)	35%	70% (active)	81% (active)	52%	68%	80.8% (active)	51%	70% (active)	81.7% (active)	34%	72% (active)	77.2% (active)
CCCCCCCCCCCCCCCCN(CC)CC	99% (active)	99% (active)	99.6% (active)	99% (active)	99% (active)	99.7% (active)	99% (active)	100% (active)	99.4% (active)	97% (active)	99% (active)	99.3% (active)	98% (active)	99% (active)	99.7% (active)	99% (active)	99% (active)	99.6% (active)
COCCCNC(=O)SC	0%	-2%	-9.65%	2%	-1%	-22.4%	3%	2%	-15.6%	-2%	0%	56.6%	0%	2%	-6.85%	0%	-2%	19.1%
CC(C)N=C1NS(=O)(=O)c2ccccc21	-2%	-1%	5.5%	-2%	0%	-3.75%	0%	-4%	-0.4%	0%	-2%	17.8%	-3%	-2%	21.4%	-5%	0%	2.6%
CC(=O)OCC1OC(OC(C)=O)C(On2nnc3c(-c4ccccc4)c(C)nn32)C(OC(C)=O)C1OC(C)=O (stereo not given)	0%	54%	61.5%	-1%	71% (active)	35.8%	2%	76% (active)	47.8%	1%	52%	41.1%	-1%	59%	16.1%	-3%	58%	36.2%
Nc1ccc(S(=O)(=O)Nc2nc3ccccc3nc2N2CCCCCC2)cc1	30%	79% (active)	43.5%	30%	87% (active)	48.1%	36%	92% (active)	82.2% (active)	40%	92% (active)	82.5% (active)	44%	95% (active)	85.2% (active)	39%	90% (active)	85.6% (active)
O=C(CCl)Oc1c(Br)cc(-c2ccccc2)cc1Br	32%	95% (active)	77.3% (active)	42%	99% (active)	56.1%	65%	99% (active)	88.8% (active)	57%	97% (active)	41.9%	30%	98% (active)	16.9%	73% (active)	95% (active)	82.2% (active)
